# From PubChem BioAssay (NCI)
# Values joined by “and” are separate entries in the source; they are usually repeats but may differ in a detail not shown here. Equal entries are not always repeated. Compounds without any hit were thinned out: in the full panel of roughly 83,000, 20% have a hit.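 Growth was measured after 48 h exposure to one concentration of compound in 96-well plates. Values under 10 count as active.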 Active and inactive are the calls of the source.
# System: CCRF-CEM leukemia
# Assay: NCI-60 one-dose screen, 48 h (100 = growth as untreated, 0 = no growth, -100 = all killed)
# Settings: 10 µM
# Protocol: Growth inhibition of the CCRF-CEM human tumor cell line is measured as a screen for anti-cancer activity. Cells are grown in 96 well plates and exposed to the test compound for 48 hours. Compounds are tested at a single concentration, which is 10^-5 M for most compounds. The reported endpoint is percent growth (GI% or GIPRCNT), where numbers from 0 - 100% represent growth inhibition, and numbers from -100% - 0 represent cell death. For example, a value of 40 represents 60% growth inhibition. A value of 0 means no net growth occurred over the course of the experiment. A value of -40 indicates 40% of cells at the beginning of the experiment died by the end of the experiment. A value of -100 means all cells are dead at the end of the experiment.
# NCI-60 Human Tumor Cell Lines Screen was performed using the standard one-dose NCI protocol, which is described in more detail at https://dtp.cancer.gov/discovery_development/nci-60/default.htm.
# Compounds with GIPRCNT values below 10 were considered active. Activity score was based on GIPRCNT using the following formula: […]
# Score is 0 for GIPRCNT values of 100 or above, 50 for GIPRCNT values of 0, and 100 for GIPRCNT values of -100.
row,Compound,growth
1,O=C(O)c1c(Cl)c(Cl)c(Cl)c(Cl)c1-c1c2cc(I)c(=O)c(I)c-2oc2c(I)c(O)c(I)cc12,104% (inactive) and 101% (inactive) and 51.4% (inactive)

# Same assay, conditions: 10 µM unless noted
row,Compound,growth
1,CC1=CC(O)C2CC1C2(C)C (stereo not given),106% (inactive) and 105% (inactive)
2,C[n+]1c(/C=C/c2ccc([N+](=O)[O-])cc2)ccc2ccccc21,112% (inactive)
3,Nc1nc(N)c2nc(CNc3ccc(C(=O)NC(CCC(=O)O)C(=O)O)cc3)cnc2n1 (stereo not given),22.6% (inactive) and 29.9% (inactive)
4,Cn1c2ccccc2c2nnc(N/N=C/c3ccccn3)nc21,-37.2% (active)
5,CC(C)(C)c1ccc(O)c(C2CCCCC2)c1,47.9% (inactive)
6,CN(C)c1ccc(/C=N/N=C(\C#N)[S][Sn]([Cl])([c]2ccccc2)[c]2ccccc2)cc1,-20.2% (active)
7,CC(C)c1ccc2nc3ccc(C(=O)NCCN4CCN(c5ccccc5)CC4)cn3c(=O)c2c1,50.7% (inactive)
8,S=C(N/N=C/c1ccccn1)Nc1ccccn1,-14.8% (active)
9,COc1ccccc1/C=C\C(=O)c1ccccc1,11% (inactive)
10,Oc1c(Br)c(Br)c(O)c(Br)c1Br,15.8% (inactive)
11,NC(N)=N/N=C/c1ccc([N+](=O)[O-])o1,87.9% (inactive)
12,Cc1ccnc2c1ccc1c(C)ccnc12,13.6% (inactive)
13,CC(=O)Nc1cccc2cc(O)ccc12,98.1% (inactive) and 101% (inactive) and 104% (inactive)
14,Cc1ccc2nc(C[n+]3ccc4ccccc4c3)ccc2c1,52.6% (inactive)
15,CCCCCCCCCCCCCCCCOP(=O)([O-])OCC[N+](C)(C)C,1.24% (active)
16,COc1cc(/C=C/C(C)=O)ccc1O,28.4% (inactive) and 78.1% (inactive)
17,CNc1ccc(N)cc1,87.6% (inactive)
18,Cc1ccc(N=C=C(c2ccccc2)c2ccccc2)cc1,1.63% (active)
19,O=C1c2ccccc2C(=O)N1c1ccccc1,114% (inactive)

row,Compound,growth
1,N[C@H](C(=O)O)[C@@H]1CC(Cl)=NO1,19% [20 µM] (inactive)
2,C=C(Cl)C(=NC(C)(C)C)Nc1ccccc1C,98.1% (inactive)
3,Nc1ncnc2c1ncn2C1OC(CO)C(O)C1O (stereo not given),96.7% (inactive) and 119% (inactive) and 105% (inactive)
4,O=C(CC1(O)C(=O)Nc2c(Cl)ccc(Cl)c21)c1ccc(Cl)cc1Cl (stereo not given),112% (inactive)
5,CC1OC2CC(=O)OC2C2=C1C(=O)c1c(O)cccc1C2=O (stereo not given),0.534% (active)
6,O=C1N[C@H]2[C@H](CS[C@H]2CCCCC(=O)N(CCP(c2ccccc2)c2ccccc2)CCP(c2ccccc2)c2ccccc2)N1,62.7% (inactive)
7,Nc1nc(N)c2c(ccc3c2ccn3Cc2cccc([N+](=O)[O-])c2)n1,24% (inactive)
8,O=C(Oc1cccc2cccnc12)c1ccccc1,23.7% (inactive) and 102% (inactive)
9,N#CSCc1ccc(Cl)c(CSC#N)c1,12% (inactive)
10,CN1c2ccccc2C(C)(C)C12C=Cc1cc(O)ccc1O2 (stereo not given),-16.8% (active)
11,Cc1cc(C(C)(CC(C)C)c2ccc(O)c(C)c2)ccc1O,92% (inactive)
12,OC(CNc1ccnc2cc(Cl)ccc12)CNc1ccnc2cc(Cl)ccc12,-15.8% (active)
13,CCC(CC)COC(=O)c1ccc(O)c(O)c1,15.2% (inactive)
14,CCCCCCC(C)c1ccccc1O (stereo not given) (tested in a mixture with another compound),99.1% (inactive)
15,COC(=O)Nc1nc2ccc(C(=O)c3ccccc3)cc2[nH]1,15.7% (inactive) and -14.1% (active) and 1.15% (active)
16,N#CSCc1ccc(CSC#N)c(Cl)c1,19.3% (inactive)
17,Cc1ccc2nc(-[n+]3cc4ccccc4cc3C)ccc2c1,40% (inactive)
18,COC(=O)c1nc(=S)[nH]c(C(=O)OC)c1C(=O)c1ccc2ccccc2c1,102% (inactive)
19,O=C1c2ccccc2C(=O)c2sc(Nc3cccc(Cl)c3)nc21,8.52% (active)

# Same assay, conditions: 100 µM
row,Compound,growth
1,O=C(O)c1c(Cl)c(Cl)c(Cl)c(Cl)c1-c1c2cc(I)c(=O)c(I)c-2oc2c(I)c(O)c(I)cc12,-30.2% (active)
